This is an account of results in PubChem BioAssay AID376 (PDSP, 2006).

The structures appear in SMILES notation. About 250 (12%) of roughly 2,000 compounds were called active. Rule as the data show it: active = hERG blockade below about -20% or above about 20%; inactive = in between. For the sample, actives were picked, then their nearest neighbours and some compounds at random.

Chain of Voltage-gated inwardly rectifying potassium channel KCNH2 (Homo sapiens) (Q12809 whole entry, looked up): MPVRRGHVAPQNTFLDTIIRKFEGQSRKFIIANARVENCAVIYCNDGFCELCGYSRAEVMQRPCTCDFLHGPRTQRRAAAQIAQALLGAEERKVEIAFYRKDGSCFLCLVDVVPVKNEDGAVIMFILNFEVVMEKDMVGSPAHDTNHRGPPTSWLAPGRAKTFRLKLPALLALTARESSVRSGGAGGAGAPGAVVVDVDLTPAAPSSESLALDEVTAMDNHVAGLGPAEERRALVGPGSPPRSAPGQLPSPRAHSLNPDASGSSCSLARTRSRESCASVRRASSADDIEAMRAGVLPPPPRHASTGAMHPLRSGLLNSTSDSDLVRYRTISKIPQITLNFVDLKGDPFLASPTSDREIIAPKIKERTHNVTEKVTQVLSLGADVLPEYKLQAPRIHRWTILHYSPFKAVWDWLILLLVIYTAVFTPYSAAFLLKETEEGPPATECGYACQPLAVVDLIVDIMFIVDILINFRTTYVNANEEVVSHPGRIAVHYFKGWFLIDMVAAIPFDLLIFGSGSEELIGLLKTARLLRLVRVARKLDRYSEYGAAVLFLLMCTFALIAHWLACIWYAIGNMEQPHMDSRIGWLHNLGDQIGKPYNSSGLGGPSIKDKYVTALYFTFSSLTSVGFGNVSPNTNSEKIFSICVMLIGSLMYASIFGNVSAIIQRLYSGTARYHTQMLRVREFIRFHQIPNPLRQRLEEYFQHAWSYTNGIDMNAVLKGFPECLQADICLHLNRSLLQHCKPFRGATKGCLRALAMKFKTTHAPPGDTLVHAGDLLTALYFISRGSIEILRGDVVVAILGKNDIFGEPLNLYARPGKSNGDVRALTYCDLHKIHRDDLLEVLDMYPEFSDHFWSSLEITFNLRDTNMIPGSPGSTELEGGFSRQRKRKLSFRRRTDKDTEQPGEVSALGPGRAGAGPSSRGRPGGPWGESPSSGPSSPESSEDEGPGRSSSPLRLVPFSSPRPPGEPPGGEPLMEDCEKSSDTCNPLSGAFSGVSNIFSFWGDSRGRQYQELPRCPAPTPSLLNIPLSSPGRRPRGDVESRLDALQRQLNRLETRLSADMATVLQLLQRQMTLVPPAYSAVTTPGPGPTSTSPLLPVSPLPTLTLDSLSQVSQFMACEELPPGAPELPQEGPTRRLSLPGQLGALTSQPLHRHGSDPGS

The experiment addresses Voltage-gated inwardly rectifying potassium channel KCNH2 (Homo sapiens) (UniProt Q12809). The experiment is described as follows: KCNH2 potassium channel function modulators, cell-based (AID 376).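 Also: 0% = buffer alone and 100% = reference blocker.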 Conditions: hERG-expressing cells, channel activity single-concentration screen; concentration not given here. (Block of hERG is tested as a sign of cardiac risk.)
Turning to `N#CC(=CNc1ccccn1)C(=O)C1CC1`, the hERG blockade was 0.609% (inactive).

Consider `Cc1ccc(C(=N)c2ccccc2Cc2cccc3ccccc23)c2ccccc12`, for which the hERG blockade was -5.31% (inactive).

On to `O=C1c2ccccc2-c2ccc(NC(=O)C3CCCCC3C(=O)O)cc21` (stereo unspecified), for which the hERG blockade is 1.13% (inactive).

As for `O=[N+]([O-])c1cccc(C=NNc2ccc3ccccc3n2)c1O`, the hERG blockade is 26.8% (active).

As for `CC(=O)CC(=O)Nc1ccc2ccccc2c1`, the hERG blockade was 2.34% (inactive).

Consider `O=C(O)c1ccc(C(=O)O)c(C(=O)O)c1.[NH-]C1CCCCC1[NH-].[Pt+2]`, for which the hERG blockade was 23.7% (active).

Regarding `O=C(O)c1cc(N=Cc2ccccc2O)cc(C(=O)O)c1`, the hERG blockade was -2.64% (inactive).

With `O=C1OC2(c3ccc(O)cc3Oc3cc(O)ccc32)c2c1c(-c1ccccc1)c(-c1ccccc1)c(-c1ccccc1)c2-c1ccccc1`, the hERG blockade is -2.77% (inactive).

Turning to `COc1ccc(C=NNC(=O)O)cc1`, the hERG blockade is -2.22% (inactive).

Consider `CC1(CC(=O)O)OC2CCCCCC2O1` (stereo unspecified) (tested in a mixture with another compound), for which the hERG blockade was 1.56% (inactive).

`CC(C)=CCNc1ncnc2nc[nH]c12`: the hERG blockade was -6.5% (inactive).

In the case of `COC(=O)c1ccc(CCc2cc(O)ccc2O)cc1`, the hERG blockade was 11.9% (inactive).

Turning to `c1ccc(-c2cc(-c3cc(-c4ccccn4)[nH]n3)n[nH]2)nc1`, the hERG blockade was 6.68% (inactive).

`O=C(O)CCSc1ncnc2nc[nH]c12`: the hERG blockade was 2.65% (inactive).

Consider `O=C1CSC2(CCN(CCCN3c4ccccc4Sc4ccc(Cl)cc43)CC2)N1`, for which the hERG blockade was 10.1% (inactive).

On to `Cc1cc2c(cc1C)NC1=C(N2)OC(c2c[nH]c3ccc(COc4ccccc4)cc23)C1=O` (stereo unspecified), for which the hERG blockade is -6.35% (inactive).

As for `O=C(O)COc1c(Cl)cc(Cl)c2cccnc12`, the hERG blockade was -8.13% (inactive).

With `O=[N+]([O-])c1ccc(CS(=O)Cc2ccccc2)cc1` (stereo unspecified), the hERG blockade was 8.1% (inactive).

With `CN1CCC(CN2c3ccccc3Sc3ccccc32)C1` (stereo unspecified), the hERG blockade was 42.9% (active).

In the case of `O=C(Nc1c[nH]c(=O)[nH]c1=O)Oc1ccccc1`, the hERG blockade is -11% (inactive).

Take `N=C1C(O)C2(I)c3ccccc3N3C(=N)C(O)C4c5ccccc5N1C4C32` (stereo unspecified): the hERG blockade was 35.8% (active).

For the compound `CC(C)(N)C(=O)NC1C(=O)N2C1SC(C)(C)C2C(=O)O` (stereo unspecified), the hERG blockade was -3.34% (inactive).

In the case of `O=C(O)c1c(Cl)c(Cl)c(Cl)c(Cl)c1C(=O)Nc1ccc2cn[nH]c2c1`, the hERG blockade was 9.23% (inactive).

`CC(C)=NNc1ncnc2nc[nH]c12`: the hERG blockade was -8.04% (inactive).

As to `CN(C)CCCn1cnc2cc(Cl)c(Cl)cc21`, the hERG blockade was 5.34% (inactive).

For `O=c1oc2ccccc2c(O)c1C=Nc1nc(-c2ccc(O)c(O)c2)cs1`, the hERG blockade is -3.45% (inactive).

As for `Nc1nc(N)c(CCCCc2ccccc2)c(N)n1`, the hERG blockade is 26.6% (active).

For `O=C(O)CC(=Cc1ccco1)C(=O)O`, the hERG blockade is -9.17% (inactive).

`O=C(O)C1CCCCC1c1c2ccc(=O)c(O)c-2oc2c(O)c(O)ccc12` (stereo unspecified): the hERG blockade was -2.68% (inactive).

Consider `Clc1ccc(-c2noc(CN3CCCCC3)n2)cc1`, for which the hERG blockade is -11.3% (inactive).

As for `O=C1c2cc([N+](=O)[O-])ccc2-c2ccc3c4ccc5c6c(ccc(c7ccc1c2c73)c64)C(=O)c1cc([N+](=O)[O-])ccc1-5`, the hERG blockade was 12.2% (inactive).

Consider `Cc1cc(CN2CCCCC2)c(O)c(CN2CCCCC2)c1`, for which the hERG blockade is 8.76% (inactive).

Turning to `CC(C)(CN)CN`, the hERG blockade is -12.2% (inactive).

`O=C(O)C(=Cc1ccncc1)c1cccc2ccccc12`: the hERG blockade is 0.772% (inactive).

For the compound `N=C(N)SCc1cccc2c(=O)cc(-c3ccccc3)oc12`, the hERG blockade was 44.3% (active).

For the compound `COc1ccc(CC2C(=O)NC(C)C(=O)N(C)C3Cc4ccc(cc4)Oc4cc(ccc4O)CC(C(=O)NC(C)C(=O)NC(C)C(=O)N2C)N(C)C3=O)cc1` (stereo unspecified), the hERG blockade was 4.92% (inactive).

In the case of `O=C(O)C=CC(=O)Nc1cccc2c1-c1ccccc1C2=O`, the hERG blockade is -8.93% (inactive).

As for `CN(C)c1ncnc2c1ncn2CCn1cnc2c(N(C)C)ncnc21`, the hERG blockade is -12.5% (inactive).

With `NC(N)=NC(N)=Nc1ccc(C(=O)O)cc1`, the hERG blockade is -11% (inactive).

Consider `N=c1ccn2c(n1)OC1C(OP(=O)(O)O)C(CO)OC12` (stereo unspecified), for which the hERG blockade was -24.7% (active).

Consider `N#CC(=CNc1ccccn1)C(=O)c1ccco1`, for which the hERG blockade is -1.1% (inactive).

Consider `CN1CCN(CC(=O)N2c3ccccc3Sc3cc4ccccc4cc32)CC1`, for which the hERG blockade is 52.7% (active).

`CCOC(=O)c1c2c(n3ccccc13)C(=O)c1ccccc1C2=O`: the hERG blockade is 8.67% (inactive).

Regarding `COc1ccc(CC[N+]2(C)COc3cc4oc(=O)cc(C)c4cc3C2)cc1OC` (stereo unspecified), the hERG blockade is 11% (inactive).

As for `S=c1nc(-c2nc(=S)[nH]c3c2CCCCCCCCCC3)c2c([nH]1)CCCCCCCCCC2`, the hERG blockade is 0.0358% (inactive).

As for `Cc1[nH]c2c(C)ccc(C)c2c1CC(=O)O`, the hERG blockade was -7.4% (inactive).

For `O=C1C=CC(=Nc2cccc3c(N=C4C=CC(=O)O4)cccc23)O1`, the hERG blockade is -12% (inactive).

With `Cc1cc(-c2cc(C)c(O)c(C(C)(C)C)c2)cc(C(C)(C)C)c1O`, the hERG blockade is 0.0679% (inactive).

In the case of `CSc1ccc2c(c1)N(CCCN(C)C)c1ccccc1S2`, the hERG blockade is 90.6% (active).

On to `O=[N+]([O-])c1cc(Cc2cc([N+](=O)[O-])c3cccnc3c2O)c(O)c2ncccc12`, for which the hERG blockade is -5.37% (inactive).

In the case of `CN(C)CCn1c(CO)nc2c1c(=O)n(C)c(=O)n2C`, the hERG blockade was -1.57% (inactive).

For the compound `CC(=NCC(=O)O)c1ccccc1`, the hERG blockade was -2.03% (inactive).

On to `CN(C)CN1C(=O)SC(=C2C(=O)N(CN(C)C)c3ccccc32)C1=O`, for which the hERG blockade is -4.39% (inactive).

On to `CN(C)CC(O)c1ccc(Cl)c2ccccc12` (stereo unspecified), for which the hERG blockade is 28.3% (active).

As to `O=C(O)CCSCc1ccccc1`, the hERG blockade is -0.0927% (inactive).

With `FC(F)(F)c1nc2nc(Cl)c(Cl)nc2n1CCCN1CCOCC1`, the hERG blockade was -9.32% (inactive).

As to `CC1=CC(=C(c2ccc(O)c(C)c2)c2ccccc2C(=O)O)C=CC1=O`, the hERG blockade is 30.9% (active).

`CN(Cc1cc(C(C)(C)C)cc(Br)c1O)Cc1cc(C(C)(C)C)cc(Br)c1O`: the hERG blockade is 5.11% (inactive).

For the compound `[O-][n+]1c(CN2CCCCC2)nc2cccc3c2c1-c1ccccc1-3`, the hERG blockade is 41.6% (active).

Take `O=C(O)c1cc2c(cc1S(=O)(=O)O)C1C(C3C2C2(Cl)C(Cl)=C(Cl)C3(Cl)C2(Cl)Cl)C2(Cl)C(Cl)=C(Cl)C1(Cl)C2(Cl)Cl` (stereo unspecified): the hERG blockade was 3.63% (inactive).

In the case of `Nc1nc2c(ncn2C2C=CC(CO)C2)c(=O)[nH]1` (stereo unspecified), the hERG blockade is 1.77% (inactive).

For the compound `Nc1nccc(Nc2ccc(S(N)(=O)=O)cc2)n1`, the hERG blockade was 20.2% (active).

Consider `COC(=O)C1C(O)CCC2CN3CCc4c([nH]c5ccccc45)C3CC21` (stereo unspecified), for which the hERG blockade is 42.5% (active).

As to `CC1(C)N=C(N)N=C(N)N1c1cccc(OCc2cccc([N+](=O)[O-])c2)c1`, the hERG blockade is -1.1% (inactive).

As for `CC(C)Oc1cc(O)c2c(c1)OCC=C2CCC(=O)O`, the hERG blockade is 16% (inactive).

For `C(=NNc1ccccn1)c1cccnc1`, the hERG blockade is 20.3% (active).
